In all, about 53,000 sequences went through this assay and about 3,700 (7%) were called active. Only a selection was taken, and actives are over-represented in it overall. Unmarked numbers belong to inactive results.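 The calls were made as follows: active = gene knockdowns whose robust z-score for IL-1 alpha signal is at least 2 or at most -2, so actives lie on both sides; inactive = the rest.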

The assay in a line: Components of the Cytosolic LPS Sensing Pathway: Gene Identification via Genome-wide siRNA Screen.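 Also: robust z of the log signal after scaling to non-targeting control siRNA wells of the plate.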 To be noted: RAW264.7 macrophages, IL-1a HTRF, actives lie on both sides, screened at 100 nM (by protocol), cells primed 5 h with Pam3CSK4 first. The procedure, abridged:
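Three distinct siRNAs per gene were tested singly at 100 nM in RAW264.7 macrophages. Following Pam3CSK4 priming and 24 hour LipidA transfection, IL-1a secretion was read by HTRF.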
Consider GGAUACUCCUCUGAGUAGUTT against Mtmr11, for which the z-score is -0.469.
For the sequence GCUGUUAUAACCUUGUUACTT against Rspry1, the z-score is 1.19.
For GGCUGGCAAACUCAAAAAATT against Zfp385c the value was -0.813; for CGAAAACAGUACGAUGCUUTT against Dnajb11, 1.03.
GGUCUCAAAGAAAUCUGUATT against Bcap29: the z-score was -2.4 (active).
With GGGCAAAACACUGUCUUUCTT against Tlr5 the figure was 1.87; with GGAAAGCAAGUCGUAAGCCTT against Mrps10, -0.755; with GGGCGACACAAGGUUUUUGTT against Kif3a, 2.61 (active).
With CCUGAAAAAAUUUAUCGCCTT against Pcgf3, the z-score was -0.363.
For GGCAUCUUCAUGUACUUGCTT against Olfr1445, the z-score was 1.5.
GCCAGGGACUUGCUAUUGATT against Txlna: the z-score was -0.24.
For GCCUAAGGGAGACUCUUUGTT against Ano7 the value was -2.02 (active); for CCAUUCAUACCAUACCUGUTT against Tmem50a, -0.521.
For GCUUAUGUUAAACCAGAGATT against Syt8 the value was 0.0449.
For CCAUAAAUGAGUCUUCAUUTT against Bnip5 the value was -0.0535.
On to GGAACACUACCGUUUUGGGTT against Ehd2, for which the z-score was 2.55 (active).
For GGUGAACAGUUGAUUUCAUTT against Smim10l2a the value was 1.48.
For GGAUCUAUUGAUGGUUCAUTT against Tprkb the value was -1.68; for GGAUAAAGCCACAUUUGGUTT against Apoh, -0.483; for CUCUAGUGUUACACUUAUUTT against Tefm, 2.83 (active).
For GGCUGAGAACAUCAAAAAATT against Folh1 the value was 0.816; for GCCACAACCACCUGAACUUTT against Amigo1, -0.854; for “GGACAUUGCCCACAUGACCTT against Rnf227”, -0.15.
With GCAAAGAAGCUCUUUAGAGTT against Hoxc5, the z-score was 0.455.
For GCAGGUGAGAAAGUAUAAGTT against Mro the value was -1.09; for GGCCUAUAUUGAUGAUUUUTT against 4930503L19Rik, 2.31 (active); for GGAGAAAGGCAUCUUCAAATT against Spdef, 0.0302.
With CGAAGAAUGACGAUGAUAUTT against Ppp4r3a the figure was -2.41 (active); with CCCAGCUCUGUUUAAUGAUTT against Klf8, -0.449.
With GGCAUCUUCAUCAAGGAUUTT against Sf3a1 the figure was -1.1.
Consider GGACCAGCUGAAGAUGGGATT against Pced1b, for which the z-score is -1.1.
For GGUUGCUAUGAUUUUUGUUTT against Itsn1 the value was 0.52.
For GCCAUACCCUGAAUUACCATT against Ndnf the value was -2.01 (active); for “GCCACUUGUGCUAAGCUGUTT against Ager”, -0.768.
With GGGUAUCAGUGCCUUCCUGTT against Acads the figure was -1.05; with CCUGCUCUAGAGAAGAAGUTT against Naxe, 0.879.
As for GGCCAUUAUUCGUGAGUUGTT against Armc10, the z-score was 2.11 (active).
With GGCAAAGAUGAUGGAAAAATT against Srp68 the figure was 0.307; with GCAUAGUGACCAUGGAUAATT against Olfr807, 0.95.
With GGGAUGACCUGCCAUUCAUTT against Atp7a the figure was 3.47 (active).
Turning to GGUGGACAUUCCUAAGAUUTT against Ago1, the z-score was -0.97.
In the case of GGAAGAAUGUAGGAGGAAGTT against Sln, the z-score is 0.246.
Consider CCAGAAUUGAACUUCAAGUTT against 2610008E11Rik, for which the z-score is -0.00302.
As for GGCUUCCAAAACAAAUCAATT against Rgn, the z-score is 0.857.
Take GGUGAGUGAUCUUCAGAACTT against Snx13: the z-score is 0.311.
Take GGCCAAGCACGAUAAAUACTT against Stub1: the z-score is -1.08.
Consider GGCCACGUUUCUCUUCACCTT against Nyx, for which the z-score is -1.12.
In the case of GGAAGAAGUUGGAGAUGUUTT against Hsd17b11, the z-score was -0.629.
As to GGACGGAGCUGUAAUUGCATT against Arhgef12, the z-score was 2.16 (active).
On to GCGAACUCGGGAAACAACUTT against Rnf4, for which the z-score was -0.0525.
For GGAACUGUUUGACAGUGAGTT against Pex19 the value was -0.811; for GGGAUGUGAAAUGCACCUUTT against Rftn1, -1.03; for GGUUGAAGAGCAUGAGAGCTT against A330041J22Rik, 1.01.
Regarding GCCUUCCAGUCAGUGAAAUTT against Foxn1, the z-score was -0.174.
GGGCCACAGCUUAAUACUGTT against Ptov1: the z-score is 3.28 (active).
As to GCCAUUUAUUGAAACUCGCTT against Becn1, the z-score was -0.905.
With GGGCAGGUGGAUGUGGAAATT against Ryr2 the figure was 0.546; with GCUAUCACUUUUCAUUAGATT against G0s2, -0.902.
In the case of GGAAAGUUGGACCUUCUGATT against Adamts6, the z-score was 2.35 (active).
With GGCUCCUAGUGAUUAAAAGTT against 4930578I06Rik the figure was 0.0788; with GGACAAAGCAAUCCACAUCTT against Wdr55, -0.564; with GCAACUUGUCAGAUGUUUCTT against Trpm7, 3.35 (active).
For CCAAUUAUGUGAGAAGUGATT against Snx24 the value was 0.463; for CCUACUUGGGAAAGUUCGCTT against Egr3, 1.5.
With GCUCUGCAUGACCUUACCUTT against Ugt2b1 the figure was 0.245; with GCCUUUAUAGUCUUAAGCATT against Ndc1, -0.209.
With GCAAGACACUUGAUAACUCTT against Znrd1as, the z-score is 2.34 (active).
As for GCCCAUGUUUUUUUUUCUGTT against Olfr648, the z-score is 0.776.
On to CCAUCACUACACGAAAUUGTT against Fgf12, for which the z-score is 0.176.
With GUUUGAUGAUCACUGGGUCTT against Aqp2, the z-score was 1.6.
On to GGACGGUGACAAGAACAACTT against Tnnc1, for which the z-score was 1.72.
With CGUAGACAUGGCCUUUUUUTT against Dipk1c the figure was -0.863; with CUCUGUACUUGGGCAGGAATT against Cyp2c65, 2.9 (active).
On to CCUUGUUCCCGAAAUACCGTT against Krr1, for which the z-score is -0.471.
Consider “GGUAUAGCGGUGCAUGUCATT against Bmp8a”, for which the z-score was -0.823.
With “GGAAGACAAUCGCUGCGUGTT against Tet3” the figure was 0.927; with GGUCAUCAACGUGCUAGAGTT against Nucb1, -1.3; with GGUCAUGGAAGAAGCAAAGTT against Sltm, 2.08 (active).
With GGAUAAAGAAGGUAUUCUUTT against Mccc1 the figure was -0.891.
For GGACUGAAGGAUGCCUCAATT against Cngb1 the value was 0.78; for CCAAACUUAAGCCUAUUCUTT against Mme, 1.32.
On to GCUGUGUGCCACUUUAUGUTT against Ebna1bp2, for which the z-score was 0.583.
With GGCAGUUCAAAAGACCACATT against Zcchc7 the figure was 2.38 (active).
As to GGUACAACUGCUCAUUUUUTT against Rhbdd1, the z-score was -0.0082.
With GGAACUUGAGGUUUUCUGGTT against Spag17, the z-score was -1.89.
For GCAAUUUGCUCAUCUCUAATT against Dcc the value was 1.89; for GCCAAGUGGUGACAUCAACTT against Ralgds, 2.7 (active); for CCCGUGCUUCAAAUAGAGATT against Cavin3, 0.789.
With GCCUAUCGAAAAGUCUUGGTT against Adcyap1 the figure was 0.875; with GGAGACCUUCAGCUUGGAATT against Zfp260, 0.0537; with GAUCCUCACGAAAUAGGUATT against Olfr1372-ps1, 0.737.
With GGGUUUCUUGUUGGUUUUATT against Dock5 the figure was 2.29 (active); with GGAGUAUUAUGAAGUGUUGTT against Aip, 0.108.
With GGUGGUUUUCAGCAAGUACTT against Pde9a, the z-score is -0.514.
In the case of GCUUGUUUACAUCGGACUUTT against Samt2, the z-score was 0.9.
For GGUGAAUUCAACUCUCUAATT against Decr1 the value was 2.43 (active); for GGUAUUCACACUGAAGCCCTT against H2-DMa, 0.108.
As for GGCUGGUCUCCAAACCCAATT against F13b, the z-score is 0.229.
On to GCCUUGAUCCUACUGUAACTT against Amigo3, for which the z-score was 2.12 (active).
For GGUCCUGUUGAGAAUUUAATT against Zdhhc15 the value was 0.464; for GGUUGGUCAGAUGAAGGGUTT against Adgrf3, -0.638; for GGAGACAUUCCUGAAAGCUTT against Ankrd2, -2.09 (active).
With GGAAGUGAGAAGAUGGAUATT against Fam163b the figure was 0.93.
Regarding GGACUCAUAUCCUUACAUATT against AI854703, the z-score was -0.0584.
With CCCUCUGGAUGGAUCUUCATT against Fbp2 the figure was -1.3; with GCUGGUGUCGGCAAAUCCUTT against Wnk1, -0.62.
For CGUGCCAAUUGAAAAAAACTT against Prkn the value was 1.23.

The values above are taken from PubChem BioAssay AID1508600 (Functional Genomics Laboratory (NCATS/FGL), 2020).
